# Assay results: the supplement of paper PMC13380429
# Columns and labels:
# [1] = tested on: Vero E6 infected with SARS-CoV-2; test: morphology score (similarity to uninfected cells); higher = more like uninfected cells; conditions: 24 h
# [2] = tested on: Vero E6 infected with SARS-CoV-2; test: SARS-CoV-2 infection rate relative to infected DMSO; higher = more infection, active = 60 or less; conditions: 24 h
smiles,measurement,setting,value
Cc1cc(Nc2ncnc3ccc(NC4=NC(C)(C)CO4)cc23)ccc1Oc1ccn2ncnc2c1 [tucatinib] (0.833333 µM),morphology score,[1],-0.0894
same,SARS-CoV-2 infection rate,[2],114% (inactive)
Nc1ncnc2c1ncn2[C@@H]1O[C@H](COP(=O)(O)OP(=O)(O)OP(=O)(O)O)[C@@H](O)[C@H]1O (10 µM),morphology score,[1],-0.0072
same,SARS-CoV-2 infection rate,[2],99.5% (inactive)
CC(=O)[O-].CC(=O)[O-].N.NC1CCCCC1.[Cl-].[Cl-].[Pt+4] [satraplatin] (0.833333 µM),morphology score,[1],0.00101
same,SARS-CoV-2 infection rate,[2],104% (inactive)
O=C(CCCN1CCC2(CC1)C(=O)N(Cc1cccc(F)c1)CN2c1ccccc1)c1ccc(F)cc1 [3'-fluorobenzylspiperone] (0.833333 µM),morphology score,[1],0.325
same,SARS-CoV-2 infection rate,[2],103% (inactive)
Cc1ccc(F)cc1C(=O)Nc1ccc(C(=O)N2Cc3cccn3Cc3ccccc32)c(Cl)c1 [lixivaptan] (10 µM),morphology score,[1],0.0414
same,SARS-CoV-2 infection rate,[2],111% (inactive)
CCN(CC)C(=O)N[C@H]1C=C2c3cccc4[nH]cc(c34)C[C@H]2N(C)C1 [lisuride] (10 µM),morphology score,[1],-0.111
same,SARS-CoV-2 infection rate,[2],110% (inactive)
CNC(=C[N+](=O)[O-])NCCSCc1ccc(CN(C)C)o1 [ranitidine] (10 µM),morphology score,[1],-0.0967
same,SARS-CoV-2 infection rate,[2],111% (inactive)
NC(N)=Nc1nc(CSCCN/C=N/S(=O)(=O)c2ccc(Br)cc2)cs1 [ebrotidine] (10 µM),morphology score,[1],0.0177
same,SARS-CoV-2 infection rate,[2],97% (inactive)
CCN(CC)CCNC(=O)c1cc(Cl)c(N)cc1OC [metoclopramide] (10 µM),morphology score,[1],-0.00451
same,SARS-CoV-2 infection rate,[2],107% (inactive)
Cn1cc(-c2ccc3nnc(Sc4ccc5ncccc5c4)n3n2)cn1 (10 µM),morphology score,[1],0.144
same,SARS-CoV-2 infection rate,[2],87% (inactive)
CNC(=O)[C@H](Cc1ccccc1)NC(=O)[C@H](CC(C)C)[C@H](CSc1cccs1)C(=O)NO [batimastat] (10 µM),morphology score,[1],0.0292
same,SARS-CoV-2 infection rate,[2],104% (inactive)
O=C(O)c1ccccc1C(=O)Nc1ccc(-c2ccccc2)cc1 [kartogenin] (10 µM),morphology score,[1],0.214
same,SARS-CoV-2 infection rate,[2],97.5% (inactive)
O=C1OC(CN2CCOCC2)CN1/N=C/c1ccc([N+](=O)[O-])o1 (configuration not stated) [furaltadone] (10 µM),morphology score,[1],0.0402
same,SARS-CoV-2 infection rate,[2],97% (inactive)
CCCn1c(=O)[nH]c2nc(-c3ccc(S(=O)(=O)O)cc3)[nH]c2c1=O (10 µM),morphology score,[1],0.179
same,SARS-CoV-2 infection rate,[2],105% (inactive)
COCCCC/C(=N\OCCN)c1ccc(C(F)(F)F)cc1 [fluvoxamine] (10 µM),morphology score,[1],0.0586
same,SARS-CoV-2 infection rate,[2],90% (inactive)
N#Cc1cnc2cnc(NCc3cccnc3)cc2c1Nc1ccc(F)c(Cl)c1 (10 µM),morphology score,[1],0.0314
same,SARS-CoV-2 infection rate,[2],102% (inactive)
Cc1ccc(-c2nc3ccc(C)cn3c2CC(=O)N(C)C)cc1 (10 µM),morphology score,[1],0.137
same,SARS-CoV-2 infection rate,[2],98.5% (inactive)
CN(C)CCN(C)CCc1ccc(Cl)c(Cl)c1 (10 µM),morphology score,[1],0.208
same,SARS-CoV-2 infection rate,[2],82.5% (inactive)
Clc1ccc(C(c2ccccc2Cl)C(Cl)Cl)cc1 (configuration not stated) [mitotane] (10 µM),morphology score,[1],-0.173
same,SARS-CoV-2 infection rate,[2],112% (inactive)
CN1CCN(CC/C=C2/c3ccccc3Sc3ccc(S(=O)(=O)N(C)C)cc32)CC1 [thiothixene] (10 µM),morphology score,[1],0.381
same,SARS-CoV-2 infection rate,[2],80.5% (inactive)
c1coc(-c2nnc3sc(C4CCCCC4)nn23)c1 [cardionogen-1] (10 µM),morphology score,[1],0.254
same,SARS-CoV-2 infection rate,[2],89% (inactive)
COc1ccccc1OC(=O)C(C)c1ccc(CC(C)C)cc1 (configuration not stated) [metoxibutropate] (10 µM),morphology score,[1],0.217
same,SARS-CoV-2 infection rate,[2],101% (inactive)
COc1cc2c(cc1OC)[C@@H](Cc1cc(OC)c(OC)c(OC)c1)[N+](C)(CCCOC(=O)CC/C=C/CCC(=O)OCCC[N+]1(C)CCc3cc(OC)c(OC)cc3[C@H]1Cc1cc(OC)c(OC)c(OC)c1)CC2 (some centres not stated) [mivacurium] (10 µM),morphology score,[1],-0.0909
same,SARS-CoV-2 infection rate,[2],104% (inactive)
O=[N+]([O-])C(Br)(CO)CO [bronopol] (10 µM),morphology score,[1],-0.0828
same,SARS-CoV-2 infection rate,[2],108% (inactive)
CCC[C@H](N[C@H]1CCc2cc(F)cc(F)c2C1)C(=O)Nc1cn(C(C)(C)CNCC(C)(C)C)cn1 (10 µM),morphology score,[1],0.0166
same,SARS-CoV-2 infection rate,[2],102% (inactive)
CS(=O)(=O)c1ccc(-c2cc(Br)sc2-c2ccc(F)cc2)cc1 (10 µM),morphology score,[1],0.0351
same,SARS-CoV-2 infection rate,[2],104% (inactive)
Cc1ccc2c(=O)c3ccccc3n(CCCN)c2c1C (10 µM),morphology score,[1],-0.144
same,SARS-CoV-2 infection rate,[2],110% (inactive)
CS(=O)(=O)c1ccc(Oc2cc(F)cc(C#N)c2)c2c1[C@H](O)C(F)(F)C2 (10 µM),morphology score,[1],0.0223
same,SARS-CoV-2 infection rate,[2],99% (inactive)
CN(C)Cc1cccc(N=C(c2ccccc2)c2c(O)[nH]c3cc(C(=O)N(C)C)ccc23)c1 (10 µM),morphology score,[1],-0.271
same,SARS-CoV-2 infection rate,[2],112% (inactive)
Cc1ccc(C(=O)c2ccc(CC(=O)O)n2C)cc1 [tolmetin] (10 µM),morphology score,[1],0.0813
same,SARS-CoV-2 infection rate,[2],106% (inactive)
Oc1c(CN2CCCC2)cc(COCc2ccccc2)c2cccnc12 (10 µM),morphology score,[1],0.0259
same,SARS-CoV-2 infection rate,[2],104% (inactive)
COc1ccccc1OCC(O)CO (configuration not stated) [guaifenesin] (10 µM),morphology score,[1],-0.044
same,SARS-CoV-2 infection rate,[2],112% (inactive)
CCCCC/C=C\C/C=C\CCCCCCCC(=O)NCCCC(=O)O [GABA-linoleamide] (10 µM),morphology score,[1],0.105
same,SARS-CoV-2 infection rate,[2],97.5% (inactive)
CCOc1nc2cccc(C(=O)O)c2n1Cc1ccc(-c2ccccc2-c2nnn[nH]2)cc1 [candesartan] (10 µM),morphology score,[1],0.175
same,SARS-CoV-2 infection rate,[2],105% (inactive)
COc1cc(C[C@@H](CO)[C@H](CO)Cc2ccc(O)c(OC)c2)ccc1O [secoisolariciresinol-(-)] (10 µM),morphology score,[1],-0.0638
same,SARS-CoV-2 infection rate,[2],109% (inactive)
CN(C)CCOc1ccc(-c2nc(-c3ccncc3)c(-c3ccc4c(c3)CC/C4=N\O)[nH]2)cc1 (10 µM),morphology score,[1],-0.0571
same,SARS-CoV-2 infection rate,[2],96% (inactive)
Cc1ccc([N+](=O)[O-])cc1S(=O)(=O)N(C)/N=C/c1cnc2ccc(Br)cn12 (0.833333 µM),morphology score,[1],0.0254
same,SARS-CoV-2 infection rate,[2],112% (inactive)
CN[C@H](CNC(=O)N1CCC[C@@H]([C@@H](OCCNC(=O)OC)c2cccc(Cl)c2)C1)C[C@H]1CCCOC1 (10 µM),morphology score,[1],-0.0283
same,SARS-CoV-2 infection rate,[2],105% (inactive)
[Cl][Ru-]([Cl])([Cl])[Cl].[Na+].c1ccc2[nH]ncc2c1.c1ccc2[nH]ncc2c1 (10 µM),morphology score,[1],0.443
same,SARS-CoV-2 infection rate,[2],43% (active)
Cc1cc(SCc2sc(-c3ccc(C(F)(F)F)cc3)nc2C)ccc1OCC(=O)O (10 µM),morphology score,[1],0.0978
same,SARS-CoV-2 infection rate,[2],98.5% (inactive)
OCCN1CCN(CCCN2c3ccccc3C=Cc3ccccc32)CC1 [opipramol] (10 µM),morphology score,[1],0.237
same,SARS-CoV-2 infection rate,[2],102% (inactive)
Cc1c(C)c2c(c(C)c1O)CCC(C)(COc1ccc(CC3SC(=O)NC3=O)cc1)O2 (configuration not stated) [troglitazone] (10 µM),morphology score,[1],0.342
same,SARS-CoV-2 infection rate,[2],89% (inactive)
CC(C)(C)NS(=O)(=O)c1cncc(-c2cc(F)c3nc(N)nn3c2)c1 (10 µM),morphology score,[1],0.0263
same,SARS-CoV-2 infection rate,[2],104% (inactive)
O=C(OCCN1CCCCC1)c1c[nH]c2ccccc12 (10 µM),morphology score,[1],0.0285
same,SARS-CoV-2 infection rate,[2],102% (inactive)
Nc1ccc(C(=O)NCC(=O)O)cc1 [4-aminohippuric-acid] (10 µM),morphology score,[1],-0.0582
same,SARS-CoV-2 infection rate,[2],108% (inactive)
O=C(NCc1ccc2c(c1)OCO2)c1c(Cl)cccc1Cl [alda-1] (10 µM),morphology score,[1],0.107
same,SARS-CoV-2 infection rate,[2],104% (inactive)
CCNCC(O)c1cccc(O)c1 (configuration not stated) [etilefrine] (10 µM),morphology score,[1],0.131
same,SARS-CoV-2 infection rate,[2],100% (inactive)
CN[C@@H](C)C(=O)N[C@H](C(=O)N1CCC[C@H]1c1nc(C(=O)c2ccc(F)cc2)cs1)C1CCCCC1 (10 µM),morphology score,[1],0.403
same,SARS-CoV-2 infection rate,[2],87% (inactive)
CN(C)c1cc(CNCC(C)(C)C)c(O)c2c1C[C@H]1C[C@H]3[C@H](N(C)C)C(O)=C(C(N)=O)C(=O)[C@@]3(O)C(O)=C1C2=O [omadacycline] (10 µM),morphology score,[1],0.179
same,SARS-CoV-2 infection rate,[2],97.5% (inactive)
COc1nccc(-c2c(-c3ccc(F)cc3)ncn2[C@H]2CC[C@H](O)CC2)n1 (10 µM),morphology score,[1],0.396
same,SARS-CoV-2 infection rate,[2],85% (inactive)
CC(C)[C@@H]1C(=O)N(S(C)(=O)=O)[C@@H]2CCN(C(=O)/C=C/CN3CCCCC3)[C@H]21 (10 µM),morphology score,[1],0.0406
same,SARS-CoV-2 infection rate,[2],106% (inactive)
